The whole screen tested about 5,500 compounds, of which about 2,000 (36%) were called active. Another 18% or so got no clear call; they are omitted. No stated cut-off is given here; in the data, active means normalized growth mostly below about 0.91 (no sharp cut-off); inconclusive means no clear call, values can overlap the other calls; inactive means mostly above about 0.92. This is one part of the list.
Test: chemical genetic growth profiling, strain panel (AID 1159580);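 further: tested at 20 µM; growth read once vehicle control cultures reached saturation at 30 °C; 1 = growth at the plate median or of vehicle wells; lower values mean less growth of the strain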
Details: growth OD

Measured: normalized growth

NC[C@H]1O[C@H](O[C@H]2[C@H](O)[C@@H](O[C@H]3O[C@H](CO)[C@@H](O)[C@H](N)[C@H]3O)[C@H](N)C[C@@H]2N)[C@H](N)C[C@@H]1O
inactive: S. cerevisiae deletion strains, locus YJR075W, strain HOC1, active compounds read low 1.01 | S. cerevisiae deletion strains, locus YKL009W, strain mrt4, active compounds read low 1.02 | S. cerevisiae deletion strains, locus YKL068W, active compounds read low 0.998 | S. cerevisiae deletion strains, locus YKL085W, strain MDH1 (second series), active compounds read low 1 | S. cerevisiae deletion strains, locus YKL085W, strain MDH1, active compounds read low 1 | S. cerevisiae deletion strains, locus YKL160W, strain elf1, active compounds read low 0.959 | S. cerevisiae deletion strains, locus YKL190W, strain CNB1, active compounds read low 0.994 | S. cerevisiae deletion strains, locus YKR001C, strain vps1, active compounds read low 0.968 | S. cerevisiae deletion strains, locus YKR026C, strain gcn3, active compounds read low 1.02 | S. cerevisiae deletion strains, locus YKR091W, strain srl3, active compounds read low 1.01 | S. cerevisiae deletion strains, locus YLL001W, strain dnm1, active compounds read low 0.987 | S. cerevisiae deletion strains, locus YLL026W, active compounds read low 1.01 | S. cerevisiae deletion strains, locus YLL041C, strain sdh2, active compounds read low 1.01 | S. cerevisiae deletion strains, locus YLR027C, strain aat2, active compounds read low 1 | S. cerevisiae deletion strains, locus YLR039C, strain RIC1, active compounds read low 1.01 | S. cerevisiae deletion strains, locus YLR058C, strain SHM2, active compounds read low 0.994 | S. cerevisiae deletion strains, locus YLR102C, strain apc9, active compounds read low 1.01 | S. cerevisiae deletion strains, locus YLR113W, strain HOG1, active compounds read low 0.978 | S. cerevisiae deletion strains, locus YLR221C, strain rsa3, active compounds read low 0.998 | S. cerevisiae deletion strains, locus YLR258W, strain gsy2, active compounds read low 1.01 | S. cerevisiae deletion strains, locus YLR262C, strain YPT6 (second series), active compounds read low 0.973 | S. cerevisiae deletion strains, locus YLR262C, strain YPT6, active compounds read low 1.05 | S. cerevisiae deletion strains, locus YLR268W, strain sec22, active compounds read low 1.04 | S. cerevisiae deletion strains, locus YLR320W, strain mms22, active compounds read low 1 | S. cerevisiae deletion strains, locus YLR330W, strain CHS5, active compounds read low 1.01 | S. cerevisiae deletion strains, locus YLR342W, strain FKS1 (second series), active compounds read low 1.02 | S. cerevisiae deletion strains, locus YLR342W, strain FKS1, active compounds read low 1.01 | S. cerevisiae deletion strains, locus YLR357W, strain rsc2, active compounds read low 0.991 | S. cerevisiae deletion strains, locus YLR370C, strain arc18, active compounds read low 1.03 | S. cerevisiae deletion strains, locus YLR371W, strain rom2, active compounds read low 1.02 | S. cerevisiae deletion strains, locus YLR384C, strain iki3, active compounds read low 1.02 | S. cerevisiae deletion strains, locus YLR418C, strain cdc73, active compounds read low 0.986 | S. cerevisiae deletion strains, locus YML016C, strain PPZ1, active compounds read low 0.996 | S. cerevisiae deletion strains, locus YML032C, strain rad52, active compounds read low 1.02 | S. cerevisiae deletion strains, locus YML120C, strain ndi1, active compounds read low 1.01 | S. cerevisiae deletion strains, locus YML124C, strain tub3, active compounds read low 1.01 | S. cerevisiae deletion strains, locus YMR058W, strain fet3, active compounds read low 1 | S. cerevisiae deletion strains, locus YMR078C, strain ctf18, active compounds read low 1.01 | S. cerevisiae deletion strains, locus YMR125W, strain sto1, active compounds read low 1.01 | S. cerevisiae deletion strains, locus YMR129W, active compounds read low 1.01 | S. cerevisiae deletion strains, locus YMR205C, strain PFK2, active compounds read low 0.965 | S. cerevisiae deletion strains, locus YMR223W, strain ubp8, active compounds read low 0.988 | S. cerevisiae deletion strains, locus YMR231W, strain pep5, active compounds read low 0.996 | S. cerevisiae deletion strains, locus YMR307W, strain GAS1, active compounds read low 1.01 | S. cerevisiae deletion strains, locus YNL067W, strain RPL9B, active compounds read low 0.99 | S. cerevisiae deletion strains, locus YNL071W, strain lat1, active compounds read low 1.01 | S. cerevisiae deletion strains, locus YNL128W, strain TEP1, active compounds read low 0.995 | S. cerevisiae deletion strains, locus YNL153C, strain GIM3, active compounds read low 0.994 | S. cerevisiae deletion strains, locus YNL183C, strain NPR1, active compounds read low 0.933 | S. cerevisiae deletion strains, locus YNL209W, strain ssb2, active compounds read low 1.01 | S. cerevisiae deletion strains, locus YNL233W, strain BNI4, active compounds read low 1.01 | S. cerevisiae deletion strains, locus YNL248C, strain rpa49, active compounds read low 0.956 | S. cerevisiae deletion strains, locus YNL250W, strain rad50, active compounds read low 1.01 | S. cerevisiae deletion strains, locus YNL271C, strain bni1, active compounds read low 1 | S. cerevisiae deletion strains, locus YNL298W, strain CLA4, active compounds read low 0.998 | S. cerevisiae deletion strains, locus YNL307C, strain MCK1, active compounds read low 1.01 | S. cerevisiae deletion strains, locus YNL322C, strain KRE1 (second series), active compounds read low 1 | S. cerevisiae deletion strains, locus YNL322C, strain KRE1, active compounds read low 1.01 | S. cerevisiae deletion strains, locus YNR049C, strain mso1, active compounds read low 1.02 | S. cerevisiae deletion strains, locus YNR052C, strain pop2, active compounds read low 1.01 | S. cerevisiae deletion strains, locus YOL006C, strain TOP1, active compounds read low 1.02 | S. cerevisiae deletion strains, locus YOL012C, strain htz1 1.38 | S. cerevisiae deletion strains, locus YOL147C, strain pex11, active compounds read low 1.01 | S. cerevisiae deletion strains, locus YOR001W, strain rrp6, active compounds read low 1.05 | S. cerevisiae deletion strains, locus YOR061W, strain CKA2, active compounds read low 1.01 | S. cerevisiae deletion strains, locus YOR069W, strain VPS5, active compounds read low 1.01 | S. cerevisiae deletion strains, locus YOR070C, strain gyp1, active compounds read low 1.02 | S. cerevisiae deletion strains, locus YOR080W, strain dia2, active compounds read low 1.01 | S. cerevisiae deletion strains, locus YOR083W, strain WHI5, active compounds read low 0.959 | S. cerevisiae deletion strains, locus YOR106W, strain vam3, active compounds read low 0.964 | S. cerevisiae deletion strains, locus YOR136W, strain idh2, active compounds read low 0.993 | S. cerevisiae deletion strains, locus YOR144C, strain elg1, active compounds read low 1.01 | S. cerevisiae deletion strains, locus YOR184W, strain ser1, active compounds read low 0.99 | S. cerevisiae deletion strains, locus YOR231W, strain MKK1, active compounds read low 0.971 | S. cerevisiae deletion strains, locus YOR265W, strain rbl2, active compounds read low 1.03 | S. cerevisiae deletion strains, locus YOR270C, strain vph1, active compounds read low 0.943 | S. cerevisiae deletion strains, locus YOR290C, strain snf2, active compounds read low 0.987 | S. cerevisiae deletion strains, locus YOR316C, strain cot1, active compounds read low 1.01 | S. cerevisiae deletion strains, locus YPL051W, strain arl3, active compounds read low 0.988 | S. cerevisiae deletion strains, locus YPL055C, strain LGE1, active compounds read low 0.974 | S. cerevisiae deletion strains, locus YPL078C, strain atp4, active compounds read low 0.959 | S. cerevisiae deletion strains, locus YPL106C, strain sse1, active compounds read low 1.03 | S. cerevisiae deletion strains, locus YPL240C, strain hsp82, active compounds read low 1.02 | S. cerevisiae deletion strains, locus YPL256C, strain CLN2, active compounds read low 0.968 | S. cerevisiae deletion strains, locus YPR119W, strain clb2, active compounds read low 1.01 | S. cerevisiae deletion strains, locus YPR141C, strain kar3, active compounds read low 1.01 | S. cerevisiae deletion strains, locus YPR163C, strain tif3, active compounds read low 1.02 | S. cerevisiae deletion strains, locus YPR167C, strain met16, active compounds read low 1.01 | S. cerevisiae deletion strains, strain wtn01, active compounds read low 1.01 | S. cerevisiae strains, strain wild type, active compounds read low 0.998

Reference: PubChem BioAssay AID1159580 (chemical genetic matrix, 2015)
